# NTR1 ag: agonists of human neurotensin receptor NTR1; P30989; NTR1-U2OS beta-arrestin-GFP spot imaging, agonist mode; activation, % at 20 µM; 0.17% of 330,000 active; AID 493036;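 active = activation at or above 40% of the spot to cytoplasm intensity ratio, with at least 20 cells analyzed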;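 note: 0% = DMSO without peptide and 100% = 100 nM NTR1 peptide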
# Bfl-1 A1 inh: inhibitors of the anti-apoptotic protein A1, read as caspase activation; caspase activation, % (test concentration not listed); AID 2462; MEF A1-2A-BIM cells, Caspase-Glo 3/7 luminescence, 3 h; percent of clofoctol response, vehicle zero; 0.066% of 330,000 active;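 active = over half of replicate activation scores above 10%, or exactly half above 10 with the replicate mean above 10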
# Beta2AR agonist: human beta-2 adrenergic receptor agonism by FAP | P07550 | Am2.2-beta2AR cells, FAP receptor internalization, flow cytometry | response, % (test concentration not listed) | 0.43% of 340,000 active;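 active = response above a set limit, near 3 SD of response in nonfluorescent compounds, cut at about 42% in these data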
# VLA-4 inh: inhibition in a human VLA-4 binding assay. VLA-4 expressing cells, ligand binding flow cytometry. inhibition, % (about 7 µM as worked out from the volumes in the protocol). 0.2% of 330,000 active; in the data active = inhibition above about 50%
# GRK2 inh: inhibitors of human GRK2 displacing RNA aptamer; P25098; bead flow cytometry, FAM-aptamer displacement from GRK2; inhibition of aptamer binding, % at 10 µM; 0.59% of 330,000 active; AID 488847;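 active = inhibition of aptamer binding above 40%, roughly 3 SD of noise, on plates passing a quality check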;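 note: median bead fluorescence of bound FAM aptamer so fluorescent compounds give negative values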
# GRK2 inh confirm: human GRK2 inhibition confirmation, cherry pick 1; aptamer displacement, % at 10 µM; shares compounds with GRK2 inh; bead-bound GRK2, FAM-aptamer displacement, flow cytometry; 4% of 2,000 active; AID 504451;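 active = aptamer displacement above 40%, near three times the noise of non-fluorescent compounds, on plates passing quality checks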;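 note: negative values mostly reflect intrinsic compound fluorescence rather than true enhancement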
# Aptamer quench SP: quenches fluorescent RNA aptamer, GRK2 hit artifact; Carboxyfluorescein RNA aptamer on beads, flow cytometry quenching; active compounds read low; 2,000 tested, under 10 active; fluorescence response (% of DMSO), % at 10 µM; shares compounds with GRK2 inh;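 active = compounds that quench the bead-bound fluorescent RNA probe, cutting fluorescence to under half of the solvent control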;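 note: counterscreen run without GRK2 so only probe quenching by compound is measured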
# GRK2 CP2: human GRK2 inhibition confirmation, cherry pick 2; bead-bound GRK2, FAM-aptamer displacement, flow cytometry; shares compounds with GRK2 inh; 360 tested, under 10 active; inhibition of aptamer binding, % at 10 µM; AID 504782;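 active = inhibition of aptamer binding above 40%, about triple the noise seen with nonglowing compounds, on plates passing quality control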;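 note: negative values mostly come from compounds that fluoresce themselves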
# FAM quench SP: counter-screen for GRK2 binding hits: quenchers of fluorescent RNA aptamer; shares compounds with GRK2 inh; carboxyfluorescein RNA aptamer beads, flow cytometry quenching; active compounds read low; fluorescence response vs DMSO, % at 10 µM; 360 tested, under 10 active; AID 588494;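 active = response vs DMSO under 50%, meaning signal dropped by over half, treated as fluorescence quencher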;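 note: labelled aptamer on streptavidin beads without GRK2 as a quench counter-screen; 100% = bead fluorescence of DMSO wells and lower means quenching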
# An asterisk follows results filed as active; i = inactive; ? = inconclusive; . = no result given. The list is not random: actives were taken first. Their share in the collection is about 1.3%.
SMILES,NTR1 ag,Bfl-1 A1 inh,Beta2AR agonist,VLA-4 inh,GRK2 inh,GRK2 inh confirm,Aptamer quench SP,others
C[C@@H](NC(=O)Cn1ccc(NC(=O)OCc2ccccc2)nc1=O)c1cccc2ccccc12,4,-1,2,0,0,.,.,
O=C(N/N=C/c1cccnc1)c1cccc(NC(=O)c2ccc(Cl)cc2)c1,-2,0,-4,-4,39,-5,93,
Oc1ccc(/C=C/c2ccc3cccc(O)c3n2)cc1Br,10,-12,-32,-5,47*,-1,96,
Cc1cccc(-n2c(N)c(C(=O)NCCN3CCOCC3)c3nc4ccccc4nc32)c1,0,0,.,-8,100*,1,95,
O=C(CSc1ccccc1)Nc1ccc(Cl)c(S(=O)(=O)N2CCOCC2)c1,2,0,-3,4,21,-3,97,
C=CCN1C(=O)/C(=C/c2ccc(-c3ccc(F)cc3)o2)SC1=S,2,1,-143,i,43*,29,103,
CCOc1ccc(NC2CCCCC2NS(=O)(=O)c2ccccc2)cc1 (stereo unspecified),1,1,7,8,49*,1,94,
Cc1ccc2ncnc(-c3ccccc3)c2c1,0,?,-1,2,0,.,.,
O=[N+]([O-])c1cc2oc3c(c2c(C=NCc2ccncc2)c1O)CCCC3,.,.,-1,.,.,.,.,
CCCC(=O)Oc1ccc(C2NC(=O)c3ccccc3O2)cc1OC (stereo unspecified),-1,0,0,-3,1,.,.,
C=C(C)CSc1nc2sc3c(c2c(=O)n1-c1ccccc1)CCN(C)C3,5,0,0,-10,37,1,95,
Cc1nn(-c2ncc(C(F)(F)F)cc2Cl)c(=O)n1-c1c(F)cccc1F,-2,-2,-1,-1,0,.,.,
CCN(CCNC(=O)C1CCN(c2nnc(-n3cccc3)s2)CC1)c1ccccc1,0,0,-13,0,2,1,97,
Cc1ccccc1NC(=O)c1ccc([N+](=O)[O-])o1,0,1,-1,2,0,.,.,
Cc1ccccc1CCN(CC(=O)NCc1ccc(F)cc1)C(=O)c1csnn1,-2,0,15,18,70*,1,99,
NC(CCCCCP(=O)(c1ccccc1)c1ccccc1)C(=O)O (stereo unspecified),-1,2,.,-2,87*,-5,96,
O=C(OCCOc1ccccc1)c1n[nH]c2ccccc12,-1,0,-5,6,78*,4,97,
CCC(=O)Nc1cc(-c2cc3ccccc3oc2=O)ccc1OC,0,-1,-34,3,4,.,.,
CC(C)C[C@H]1CN=C(Nc2ccccc2)N1CC1CCCCCC1,-2,0,5,-13,58*,-2,99,
Cc1nn(C)c(C)c1S(=O)(=O)N1CCCC(C(=O)N2CCN(c3ccccc3)CC2)C1 (stereo unspecified),-2,1,6,-2,82*,-1,99,
COc1cc(NS(=O)(=O)c2ccc3c(c2)C(C)(C)C(=O)N3C)cc(OC)c1,-4,0,4,-73,44*,4,99,
COc1ccc(-c2cc3cc4c(cc3cn2)OCO4)cc1,-1,-4,11,0,41*,.,.,GRK2 CP2=10;FAM quench SP=112
O=C(CSc1ccc2nnc(-c3cccnc3)n2n1)Nc1ccccc1,2,0,3,-11,0,.,.,
O=C(N/N=C/c1ccc([N+](=O)[O-])o1)C1CC1,0,0,3,43,83*,23,99,
O=C(NNc1c2ccccc2nc2ccccc12)c1ccccc1Cl,9,0,-10,-2,0,.,.,
SMILES,NTR1 ag,Bfl-1 A1 inh,Beta2AR agonist,VLA-4 inh,GRK2 inh,GRK2 inh confirm,Aptamer quench SP,others
COc1ccc(-c2nc(C#N)c(NCCN(C)C)o2)cc1,-2,-1,-1,20,49*,-4,102,
Cc1cc(C(=O)C(C)OC(=O)c2ccc(NC(=O)CC#N)cc2)c(C)n1-c1ccc(OC(F)F)cc1 (stereo unspecified),2,-1,2,1,0,.,.,
CC1Oc2ccccc2N(CC(=O)NC2CCCCC2)C1=O (stereo unspecified),0,-2,1,8,0,.,.,
Cc1ccnc(NC(=O)CS(=O)(=O)c2ccccc2)c1,-2,0,-10,13,0,.,.,
CCOC(=O)c1n[nH]c2ccccc12,0,0,-1,30,1,.,.,
O=C(CCC(=O)c1ccc(F)cc1)NCC1(N2CCCCC2)CCCCC1,-1,0,4,-6,0,.,.,
O=C(CCS(=O)(=O)c1ccccc1)Nc1ccccn1,0,0,-3,-12,76*,2,101,
COc1ccc(/C=C2\SC(N)=NC2=O)cc1,-2,-1,9,-4,1,.,.,
Cc1cc(NC(=O)C2CCN(S(=O)(=O)c3cnc[nH]3)CC2)ccc1Br,-5,0,3,-8,43*,-1,100,
Cc1ccc(C(=O)CSc2nc3ccccc3c(=O)[nH]2)cc1C,4,0,1,-2,61*,3,103,
CCOC(=O)C(=O)N1CCC(Cc2ccccc2)CC1,1,0,4,12,0,.,.,
O=C(CCS(=O)(=O)c1ccc(Br)cc1)N1CCN(c2ccccc2)CC1,2,1,5,8,29,.,.,
O=C1NC(c2cccc(Br)c2)=N/C1=C\c1ccco1,6,0,3,8,50*,-2,98,
O=C(c1cc(-c2ccccn2)nc2c(Cl)cccc12)N1CCN(S(=O)(=O)c2ccccc2)CC1,4,-1,3,-8,6,.,.,
O=C(NCc1ccccc1)C(c1ccncc1)N(C(=O)c1csnn1)c1ccccc1F (stereo unspecified),-1,0,-13,-11,95*,0,99,
CCCn1c(=O)c2sccc2n2c(CCCC(=O)NCc3ccco3)nnc12,0,0,-8,-3,70*,13,100,
CCOc1ccccc1OCCCC(=O)OCC(=O)Nc1cccc(Cl)c1,0,1,0,6,81*,-1,102,
CN(C)CCCN(C(=O)c1ccc(Br)s1)c1nc2cc3c(cc2s1)OCCO3,4,-2,19,9,0,.,.,
Cc1ccnc(NC(=O)CCS(=O)(=O)c2ccccc2)c1,0,1,-5,-4,14,8,97,

# Compound activity deposited in PubChem by several laboratories.
